The supplement of paper PMC10849652
About 8,800 targets were measured; listed, in parts, are those with a hit and a random draw of the rest. About 0.5% of all pairs of compound and target were hits. Unmarked numbers belong to inactive results.

Tests used:
Assay in all cases: log2 fold change, soluble protein after heating vs DMSO (PISA); higher = thermal stabilisation; K562 lysate, 10 uM; active = over 0.2 and 3.5 SD of the protein, either way, in both replicates (recomputed)
ibrutinib = compound: C=CC(=O)N1CCC[C@@H](n2nc(-c3ccc(Oc4ccccc4)cc3)c3c(N)ncnc32)C1 [ibrutinib]
Method in brief: (§1)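 Quantification was by TMTpro 16plex LC-MS/MS with equalised channel sums, applied to the supernatant after 21,000xg for 90 min. Samples were crude K562 extract at 1 mg/mL protein in PBS pH 7.4 with 1 mM MgCl2, treated with 10 μM compound for 30 min, heated for 3 min across 48°C-58°C, pooled and brought to 0.5% NP-40 at 4°C. Values are log-two fold changes in thermal stability relative to solvent controls, from duplicates.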

[1] = compound: CC(=O)c1cnc2ccc(-c3cc(Cl)c(O)c(Cl)c3)nc2c1N[C@H]1CC[C@H](CN(C)C)CC1
Method in brief: as §1

ralimetinib = compound: CC(C)(C)Cn1c(N)nc2ccc(-c3[nH]c(C(C)(C)C)nc3-c3ccc(F)cc3)nc21 [ralimetinib]
Method in brief: as §1

[2] = compound: CC(C)(O)CC(=O)NCCn1ccc2ncnc(Nc3ccc(Oc4cccc(C(F)(F)F)c4)c(Cl)c3)c21
Method in brief: as §1

[3] = compound: CC(C)C1=C2N=C(C=C(N2N=C1)NCC3=CC=CC=C3)NCCCCCCN
Method in brief: as §1

[4] = compound: CC1=C(C(CC(=O)N1)C2=CC=C(C=C2)C(F)(F)F)C(=O)NC3=C(C=C4C(=C3)C=NN4)F
Method in brief: as §1

[5] = compound: CC1=C(C2=C(C=C1)C(=O)C3=CC=CC=C3N2CCCN)C
Method in brief: as §1

[6] = compound: CC1=C(C=C(C=C1)NC(=O)C2=CC(=CC=C2)C(C)(C)C#N)NC3=CC4=C(C=C3)N=CN(C4=O)C
Method in brief: as §1

[7] = compound: CC1=C(C=C(C=C1)NC(=O)C2=CC(=CC=C2)N(C)C)NC(=O)C3=CC=C(C=C3)O
Method in brief: as §1

[8] = compound: CC1=CC=C(C=C1)SC2=C3C=C(SC3=CN=C2)C(=O)N
Method in brief: as §1

Sequence of UniProt Q8N653 (Q8N653 whole entry, looked up): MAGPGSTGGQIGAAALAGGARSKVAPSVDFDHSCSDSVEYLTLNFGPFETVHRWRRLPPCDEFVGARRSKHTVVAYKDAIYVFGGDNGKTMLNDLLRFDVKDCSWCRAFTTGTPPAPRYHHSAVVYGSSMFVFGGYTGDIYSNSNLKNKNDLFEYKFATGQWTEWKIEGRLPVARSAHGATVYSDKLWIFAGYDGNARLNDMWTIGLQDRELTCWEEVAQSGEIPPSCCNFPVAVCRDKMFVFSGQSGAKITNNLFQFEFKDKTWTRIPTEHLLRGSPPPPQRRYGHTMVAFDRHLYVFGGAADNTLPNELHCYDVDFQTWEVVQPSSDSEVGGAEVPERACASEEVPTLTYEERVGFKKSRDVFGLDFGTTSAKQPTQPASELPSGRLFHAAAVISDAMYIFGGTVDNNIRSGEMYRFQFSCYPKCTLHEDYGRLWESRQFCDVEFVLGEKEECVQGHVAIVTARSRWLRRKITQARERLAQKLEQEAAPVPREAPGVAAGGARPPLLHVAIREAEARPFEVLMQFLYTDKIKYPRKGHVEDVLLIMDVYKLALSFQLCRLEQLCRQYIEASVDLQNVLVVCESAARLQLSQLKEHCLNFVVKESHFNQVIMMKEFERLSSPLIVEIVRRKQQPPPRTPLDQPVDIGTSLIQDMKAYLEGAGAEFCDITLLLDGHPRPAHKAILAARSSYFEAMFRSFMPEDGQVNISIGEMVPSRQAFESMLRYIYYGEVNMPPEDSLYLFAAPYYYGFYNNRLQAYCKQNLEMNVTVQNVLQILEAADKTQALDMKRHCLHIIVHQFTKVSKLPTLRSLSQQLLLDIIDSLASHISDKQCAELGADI
Sequence of UniProt Q9NVC6 (Q9NVC6 whole entry, looked up): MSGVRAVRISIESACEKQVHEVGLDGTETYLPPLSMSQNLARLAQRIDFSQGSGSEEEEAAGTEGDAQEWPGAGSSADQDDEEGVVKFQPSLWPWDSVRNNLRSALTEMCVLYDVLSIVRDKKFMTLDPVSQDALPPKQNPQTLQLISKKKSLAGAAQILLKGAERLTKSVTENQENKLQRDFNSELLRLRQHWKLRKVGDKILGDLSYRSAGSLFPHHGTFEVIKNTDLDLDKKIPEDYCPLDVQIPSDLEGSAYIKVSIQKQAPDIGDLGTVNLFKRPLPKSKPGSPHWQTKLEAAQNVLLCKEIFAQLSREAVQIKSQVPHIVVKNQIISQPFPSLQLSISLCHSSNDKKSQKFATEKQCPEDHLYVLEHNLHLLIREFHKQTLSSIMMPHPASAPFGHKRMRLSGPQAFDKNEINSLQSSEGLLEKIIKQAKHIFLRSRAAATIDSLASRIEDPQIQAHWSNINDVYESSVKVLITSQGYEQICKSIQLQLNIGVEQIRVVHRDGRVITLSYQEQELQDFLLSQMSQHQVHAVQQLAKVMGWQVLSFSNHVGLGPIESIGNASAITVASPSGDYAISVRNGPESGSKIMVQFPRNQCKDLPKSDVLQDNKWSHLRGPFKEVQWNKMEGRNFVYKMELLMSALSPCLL
Sequence of UniProt Q8WXB1 (Q8WXB1 whole entry, looked up): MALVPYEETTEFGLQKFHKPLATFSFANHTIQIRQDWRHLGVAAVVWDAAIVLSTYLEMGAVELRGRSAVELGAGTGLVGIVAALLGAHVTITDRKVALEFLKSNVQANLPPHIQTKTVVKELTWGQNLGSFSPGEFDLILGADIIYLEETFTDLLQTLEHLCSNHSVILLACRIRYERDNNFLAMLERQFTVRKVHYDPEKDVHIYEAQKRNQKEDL
Sequence of UniProt Q71SY5 (Q71SY5 whole entry, looked up): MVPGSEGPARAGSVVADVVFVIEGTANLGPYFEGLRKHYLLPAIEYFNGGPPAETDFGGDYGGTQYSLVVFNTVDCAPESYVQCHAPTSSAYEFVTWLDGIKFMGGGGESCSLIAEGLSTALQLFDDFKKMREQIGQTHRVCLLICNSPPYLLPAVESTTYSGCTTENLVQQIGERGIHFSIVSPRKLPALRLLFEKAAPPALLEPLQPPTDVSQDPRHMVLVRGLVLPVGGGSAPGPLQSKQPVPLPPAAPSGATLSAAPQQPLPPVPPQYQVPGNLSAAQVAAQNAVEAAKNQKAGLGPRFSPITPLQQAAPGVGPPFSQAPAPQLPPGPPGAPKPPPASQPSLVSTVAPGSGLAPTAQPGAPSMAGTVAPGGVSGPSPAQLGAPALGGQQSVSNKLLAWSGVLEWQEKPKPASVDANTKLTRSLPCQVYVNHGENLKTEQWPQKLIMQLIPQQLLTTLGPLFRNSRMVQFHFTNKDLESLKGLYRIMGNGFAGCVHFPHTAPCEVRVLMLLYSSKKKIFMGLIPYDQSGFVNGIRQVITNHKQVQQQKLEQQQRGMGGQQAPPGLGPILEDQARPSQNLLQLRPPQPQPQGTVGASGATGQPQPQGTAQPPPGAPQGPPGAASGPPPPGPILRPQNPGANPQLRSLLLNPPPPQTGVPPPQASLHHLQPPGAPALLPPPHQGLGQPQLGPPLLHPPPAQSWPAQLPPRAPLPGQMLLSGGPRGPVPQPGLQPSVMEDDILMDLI
Sequence of UniProt Q7Z4S6 (Q7Z4S6 whole entry, looked up): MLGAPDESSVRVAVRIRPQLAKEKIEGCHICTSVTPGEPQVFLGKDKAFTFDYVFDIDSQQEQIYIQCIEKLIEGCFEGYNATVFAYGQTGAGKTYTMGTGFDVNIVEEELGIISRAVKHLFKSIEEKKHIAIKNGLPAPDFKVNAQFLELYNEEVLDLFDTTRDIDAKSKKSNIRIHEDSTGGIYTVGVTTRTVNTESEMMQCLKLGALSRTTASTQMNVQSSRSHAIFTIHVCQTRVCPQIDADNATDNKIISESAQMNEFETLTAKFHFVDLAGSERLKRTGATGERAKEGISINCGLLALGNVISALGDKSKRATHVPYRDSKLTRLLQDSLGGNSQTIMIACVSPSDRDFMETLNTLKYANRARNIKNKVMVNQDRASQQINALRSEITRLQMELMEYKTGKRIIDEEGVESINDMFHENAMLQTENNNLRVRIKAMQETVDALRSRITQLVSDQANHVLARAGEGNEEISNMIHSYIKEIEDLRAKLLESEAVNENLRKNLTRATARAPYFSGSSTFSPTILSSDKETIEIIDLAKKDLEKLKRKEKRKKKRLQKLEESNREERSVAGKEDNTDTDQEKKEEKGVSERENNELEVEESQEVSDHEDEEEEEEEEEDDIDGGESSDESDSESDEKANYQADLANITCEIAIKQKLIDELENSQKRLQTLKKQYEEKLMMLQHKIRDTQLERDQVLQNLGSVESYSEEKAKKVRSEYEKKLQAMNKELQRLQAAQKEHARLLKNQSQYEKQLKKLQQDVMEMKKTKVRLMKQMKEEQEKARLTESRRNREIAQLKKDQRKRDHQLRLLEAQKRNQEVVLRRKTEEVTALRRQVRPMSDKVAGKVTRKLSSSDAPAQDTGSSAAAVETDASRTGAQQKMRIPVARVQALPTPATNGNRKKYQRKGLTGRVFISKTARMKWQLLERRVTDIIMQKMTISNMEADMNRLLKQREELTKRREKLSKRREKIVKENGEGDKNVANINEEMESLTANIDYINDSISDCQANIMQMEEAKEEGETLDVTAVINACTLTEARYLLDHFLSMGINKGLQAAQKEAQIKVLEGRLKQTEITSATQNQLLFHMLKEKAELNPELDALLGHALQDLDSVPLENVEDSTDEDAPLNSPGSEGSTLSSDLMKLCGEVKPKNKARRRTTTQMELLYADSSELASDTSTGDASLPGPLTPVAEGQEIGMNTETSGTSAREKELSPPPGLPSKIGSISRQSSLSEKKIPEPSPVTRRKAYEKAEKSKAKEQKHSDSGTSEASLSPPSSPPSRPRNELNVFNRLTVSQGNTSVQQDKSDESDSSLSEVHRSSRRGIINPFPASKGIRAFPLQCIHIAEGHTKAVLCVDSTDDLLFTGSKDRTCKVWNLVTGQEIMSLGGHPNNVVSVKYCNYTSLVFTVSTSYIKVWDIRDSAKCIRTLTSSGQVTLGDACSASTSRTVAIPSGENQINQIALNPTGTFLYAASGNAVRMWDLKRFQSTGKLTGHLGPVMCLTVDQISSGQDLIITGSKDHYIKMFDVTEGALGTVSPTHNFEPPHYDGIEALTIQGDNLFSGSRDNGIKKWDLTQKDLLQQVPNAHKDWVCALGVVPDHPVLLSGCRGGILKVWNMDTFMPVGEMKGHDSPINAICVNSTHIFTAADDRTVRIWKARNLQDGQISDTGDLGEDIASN
Sequence of UniProt Q96G25 (Q96G25 whole entry, looked up): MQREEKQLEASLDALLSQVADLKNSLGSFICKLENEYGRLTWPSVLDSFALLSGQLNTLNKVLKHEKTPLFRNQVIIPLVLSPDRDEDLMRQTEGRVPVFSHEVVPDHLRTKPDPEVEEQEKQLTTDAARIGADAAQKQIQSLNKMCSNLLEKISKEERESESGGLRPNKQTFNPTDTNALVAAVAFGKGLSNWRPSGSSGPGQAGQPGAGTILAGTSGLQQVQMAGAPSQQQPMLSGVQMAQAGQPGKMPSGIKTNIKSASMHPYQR
Sequence of UniProt Q8N4N3 (Q8N4N3 whole entry, looked up): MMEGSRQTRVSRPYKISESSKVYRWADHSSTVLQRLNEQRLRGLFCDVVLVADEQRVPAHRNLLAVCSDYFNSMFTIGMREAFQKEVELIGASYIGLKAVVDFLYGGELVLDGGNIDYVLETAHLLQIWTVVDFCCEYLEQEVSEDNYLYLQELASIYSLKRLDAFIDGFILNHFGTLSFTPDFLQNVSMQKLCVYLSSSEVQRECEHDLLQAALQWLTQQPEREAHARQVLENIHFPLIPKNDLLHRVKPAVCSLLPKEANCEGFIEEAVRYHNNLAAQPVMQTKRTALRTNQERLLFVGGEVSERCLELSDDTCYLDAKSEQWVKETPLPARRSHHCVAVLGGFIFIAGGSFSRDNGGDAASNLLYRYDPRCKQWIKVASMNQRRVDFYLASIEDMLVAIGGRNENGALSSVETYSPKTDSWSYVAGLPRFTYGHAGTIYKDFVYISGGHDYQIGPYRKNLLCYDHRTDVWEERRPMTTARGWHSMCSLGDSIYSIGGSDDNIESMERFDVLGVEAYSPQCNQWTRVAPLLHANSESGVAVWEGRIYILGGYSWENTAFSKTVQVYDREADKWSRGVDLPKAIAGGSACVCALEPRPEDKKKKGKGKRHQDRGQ

Target	log2 fold change (ibrutinib)	log2 fold change [1]	log2 fold change (ralimetinib)	log2 fold change [2]	log2 fold change [3]	log2 fold change [4]	log2 fold change [5]	log2 fold change [6]	log2 fold change [7]	log2 fold change [8]
MED25 isoform 3 (UniProt Q71SY5)	-0.034	0.001	-0.071	0.045	-0.023	0.038	-0.039	0.035	0.057	0.025
KIF21A isoform 5 (UniProt Q7Z4S6)	0.027	-0.002	0.015	0	0.002	0.034	-0.031	0.025	0.014	0.024
KLC1 isoform 6 (UniProt Q07866)	-0.022	-0.012	0.019	0.005	0.002	-0.01	0.012	0.028	-0.002	-0.017
MAP4K4 isoform 3 (UniProt O95819)	-0.052	-0.021	-0.065	-0.002	0.046	0.067	-0.042	-0.022	0.062	-0.056
MAPK8 isoform 3 (UniProt P45983)	0.038	0.445 (active)	0.294	0.025	0.035	-0.057	-0.017	0.013	0.047	-0.012
LEPROT (UniProt O15243)	0.005	-0.273	-0.034	0.054	0.267	–	–	0.181	0.016	0
MRPL30 isoform 2 (UniProt Q8TCC3)	0.01	0.043	0.04	-0.084	0	0	-0.037	0.02	-0.006	0.087
MANEA (UniProt Q5SRI9)	0	0.038	0.024	-0.1	0.041	–	-0.009	0.037	0.114	0.068
MAP3K4 (UniProt Q9Y6R4)	0.046	0.19	0	0.005	-0.039	-0.015	-0.012	-0.006	-0.001	-0.027
MAP1S (UniProt Q66K74)	-0.008	-0.026	0.004	-0.041	-0.005	0.011	-0.021	0	0.025	0.006
LAGE3 (UniProt Q14657)	0.047	0.002	0.012	0	-0.004	-0.147	-0.098	-0.002	0.031	0.046
LSM8 (UniProt O95777)	0.051	0.012	0.055	-0.021	-0.02	-0.01	-0.011	0.03	-0.007	0.005
MAP4K2 (UniProt Q12851)	-0.036	0.337	-0.029	0.108	0.04	–	-0.144	0.058	0.209	-0.207
MAST2 (UniProt Q6P0Q8)	0.136	0.054	0.033	-0.084	0.071	–	-0.157	0.03	0.031	-0.022
MLST8 (UniProt Q9BVC4)	0	0.011	-0.038	0.021	0.063	-0.042	-0.021	-0.003	0.044	0.023
KIF4A (UniProt O95239)	0.011	0.007	-0.014	0.003	-0.002	-0.013	-0.027	0.004	0.056	0.048
KLHL36 (UniProt Q8N4N3)	0.002	-0.047	0.092	-0.028	0.053	-0.008	-0.085	-0.005	-0.098	-0.003
LZTR1 (UniProt Q8N653)	-0.074	-0.441	-0.023	0.102	0.009	0.048	-0.014	-0.001	0.113	0.041
METTL2A (UniProt Q96IZ6)	-0.006	0.044	0.048	0.068	0.018	0.021	0.038	-0.029	-0.025	0.002
MAP4K4 isoform 6 (UniProt O95819)	0.056	0.001	-0.19	0.027	-0.021	–	-0.127	–	0.002	0.037
MON2 isoform 5 (UniProt Q7Z3U7)	-0.027	0.001	0.017	-0.042	-0.02	0.012	0.002	0.01	0.025	0
LIMS1 isoform 3 (UniProt P48059)	0.003	0.033	0.003	0.023	-0.036	-0.012	-0.01	0.052	-0.023	-0.006
KNL1 (UniProt Q8NG31)	0.009	-0.014	0.012	-0.032	0.013	0.012	-0.022	0	0.004	0.012
LAS1L (UniProt Q9Y4W2)	-0.016	0.017	0.043	-0.017	0.042	0.035	-0.061	-0.006	0.037	0.035
MED17 (UniProt Q9NVC6)	0.018	0.003	0	-0.003	-0.017	0.04	0.019	0	0.021	0.001
MED8 isoform 2 (UniProt Q96G25)	0.109	0.024	0.012	0.036	0.006	-0.03	-0.001	-0.005	-0.05	-0.058
LZTS1 (UniProt Q9Y250)	0.104	-0.008	0.049	-0.176	0.116	-0.028	-0.233	0.705	-0.111	-0.007
METTL21A (UniProt Q8WXB1)	0.006	-0.106	0.021	-0.032	0	-0.019	-0.138	0	0.009	-0.032
LUZP1 (UniProt Q86V48)	0.002	-0.002	0.003	-0.012	0.016	-0.006	0.012	0.011	-0.002	0.017
LAP3 (UniProt P28838)	0.043	-0.03	-0.05	-0.103	0	-0.024	-0.042	0.117	-0.009	-0.018
